From PubChem BioAssay AID2685 (National Center for Advancing Translational Sciences (NCATS), 2010)
Among all 320,000 compounds or so, about 2,100 (0.66%) were called active. Roughly 53% stayed inconclusive and do not appear here. Calls follow the shape of the dose curve; as a rule, active = well fitted inhibition curve with a large enough effect in the signal ratio, with a control signal flat (not every such curve was filed as active); inconclusive = small, poorly fitted or top-dose-only effect, or effect the other way, or a change in a side signal; inactive = flat fitted curve, though single readings scatter; the % refers to the signal ratio. What follows is part of a selection rich in actives, with near analogues and random picks from the rest.

Assay: qHTS Assay for Lipid Storage Modulators in Drosophila S3 Cells;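 as to cell number change: cells counted by Cell Tracker Red CMTPX staining in the red channel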; as to lipid storage change, negative = inhibition: % is scaled to controls: 0 for no effect and ±100 for the full control effect
Details: BODIPY lipid droplet fluorescence, 18-24 h, cells fed with added oleic acid; cell number change: measured here: cell count max response; series mostly up to 46.1 µM; lipid storage change, negative = inhibition: at the top concentration
Procedure, shortened: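 Laser-scanning cytometry quantifies lipid droplet accumulation (500–530 nm total intensity; droplet/cell object ratio) in oleic acid-fed (400 uM added) Drosophila S3 cells treated with a concentration series. 20 uM Triacsin C defined 100% inhibition.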
Potency is read from the fitted curve at half-maximal effect.

Row | SMILES | outcome | cell number change [%] | Potency | lipid storage change, negative = inhibition
1 | O=C(Nc1ccc(-n2cc(Cl)cn2)cc1)c1ccncc1 | – | 13 | – | -2.29% (inactive)
2 | CC(=O)Nc1ccc(NC(=O)CNC(=O)c2sc3ccccc3c2Cl)cc1 | – | 0.461 | – | -4.95% (inactive)
3 | Cc1ccccc1/C=N/n1c(COc2ccccc2)n[nH]c1=S | – | 4.96 | – | 13.7% (inactive)
4 | COc1ccc(NC(=S)NC(=O)C2CCC2)cc1 | – | -5.57 | – | 15.8% (inactive)
5 | CC(=O)Nc1cccc(C(=O)/C=C/c2ccc(/C=C/C(=O)c3cccc(NC(C)=O)c3)cc2)c1 | – | -12.7 | 8.2 µM (active) | –
6 | O=C(CN1CCN(Cc2ccccc2Cl)CC1)N/N=C/c1cccs1 | – | 19.5 | – | 0.0195% (inactive)
7 | Cc1onc(-c2ccccc2)c1CNS(=O)(=O)c1cccc(Br)c1 | – | 12 | – | 8.41% (inactive)
8 | CC(=Nc1ccc(Br)cc1)c1sc2ccccc2c1O | inactive | – | – | –
9 | CC(C)c1onc(C(=O)N2CCCCC2)c1[N+](=O)[O-] | – | -22.7 | 0.82 µM (active) | –
10 | CC(C)CSc1nc2c(c(=O)[nH]c(=O)n2C)n1CCc1ccccc1 | – | 0.065 | – | 12.1% (inactive)
11 | CCN(c1ccccc1)S(=O)(=O)c1ccc2[nH]c(=O)[nH]c2c1 | – | 8.44 | – | 13.3% (inactive)
12 | COc1ccc(Cn2nc(C)cc2C)cc1OC | inactive | – | – | –
13 | COc1cccc(C(=O)N(Cc2nc(-c3cccc(C)c3)no2)C(C)C)c1OC | – | -16.8 | 18.4 µM (active) | –
14 | COc1ccc(C(C)=O)cc1CSc1nnc(Nc2ccccc2)s1 | – | -8.23 | 2.31 µM (active) | –
15 | Cc1ccccc1NS(=O)(=O)c1cc2c3c(c1)C(C)C(=O)N3CCC2 (stereo not given) | inactive | – | – | –
16 | Cn1c(/C=C/c2ccc(Br)cc2)c([N+](=O)[O-])c(=O)n(C)c1=O | – | -1.8 | 2.91 µM (active) | –
17 | O=C(CNC(=O)c1cccs1)NCC(=O)OCc1ccc(F)cc1 | – | -6.51 | – | -4.32% (inactive)
18 | Cc1ccc(CNC(=O)[C@H](Cc2ccccc2)NC(=O)c2ccco2)cc1 | – | 9.45 | – | 11.7% (inactive)
19 | CCC(C)[C@@H](C(=O)N1CCNCC1)n1cc(CCCN=C(N)N)nn1 (stereo not given in full) | – | -4.28 | – | -8.66% (inactive)
20 | CN1CCCN(C(=O)c2c(F)cccc2Cl)CC1 | – | -3.31 | 1.64 µM (active) | –
21 | Cc1cc(C)cc(OCC(=O)OCC(=O)NCc2cccs2)c1 | – | -3.19 | – | -2.88% (inactive)
22 | CN(C)S(=O)(=O)c1ccc(NC(=O)C2CC(=O)N(Cc3ccccc3)C2)cc1 (stereo not given) | – | -10.9 | – | 0.189% (inactive)
23 | CC(C)COc1ccc(CSCCNC(=S)Nc2ccccc2)cc1 | inactive | – | – | –

Row | SMILES | outcome | cell number change [%] | Potency | lipid storage change, negative = inhibition
24 | CC(C)Sc1nc2c(c(=O)[nH]c(=O)n2C)n1Cc1ccccc1 | – | – | – | -2.37% (inactive)
25 | C/C(=N\NC(=O)c1ccc(Cl)cc1)c1cccc(NC(=O)c2cccnc2)c1 | inactive | 13.4 | – | –
26 | Cc1nc(-c2ccccc2)sc1-c1nc(-c2ccncc2)ncc1S(=O)(=O)c1ccccc1 | – | 12.5 | – | -6.13% (inactive)
27 | CCCCn1nc(NS(=O)(=O)c2cccc3nonc23)c2cc3cccc(C)c3nc21 | – | – | – | -12.1% (inactive)
28 | CCSc1nnc(NC(=O)c2nc(S(=O)(=O)Cc3ccc(F)cc3)ncc2Cl)s1 | inactive | -9.14 | – | –
29 | COc1cccc(NC(=O)CN(C)C(=O)C(C)Sc2ccccc2)c1 (stereo not given) | – | – | – | 4.76% [at 0.0737 µM] (inactive)
30 | N#Cc1ccsc1NC(=O)CSc1nnc(-c2ccccc2)o1 | inactive | 20.1 | – | –
31 | CCOC(=O)COc1ccc(S(=O)(=O)N2CCN(C(=O)OCC)CC2)cc1 | – | -5.47 | – | 15% (inactive)
32 | COc1ccc(C(=O)Nc2ccccc2N2CCN(C(=O)c3ccccc3)CC2)cc1Br | – | -6.04 | 14.6 µM (active) | –
33 | COc1ccc(NC(=O)CN2C(=O)CC(C)S(=O)(=O)c3ccccc32)cc1 (stereo not given) | inactive | 4.2 | – | –
34 | Cc1ccc(C(=O)N2CCN(c3ccccc3)CC2)cc1S(=O)(=O)N1CCOCC1 | – | 22 | – | 0.336% (inactive)
35 | CC1=C(C)CC(C(=O)NNC(=O)c2csc(C)c2C)C(C(=O)O)C1 (stereo not given) | – | -1.11 | – | 5.9% (inactive)
36 | Cc1cccc(CSC2=CS(=O)(=O)c3ccccc3N2)c1 | – | 2.06 | – | 1.8% (inactive)
37 | O=C(CN1CCCCCC1)N1c2ccccc2C=Cc2ccccc21 | – | -1.69 | 23.1 µM (active) | –
38 | CC(C)(C)OC(=O)Cn1c(=O)cnc2ccccc21 | inactive | 6.02 | – | –
39 | CSCCC(NS(=O)(=O)c1ccccc1F)C(=O)NNC(=O)c1csc(N2CCOCC2)n1 (stereo not given) | – | -7.74 | – | 27.4% [at 0.0737 µM] (inactive)
40 | CC12CC3(C)CC(C)(C1)CC(C(=O)NCC(=O)O)(C2)C3 | – | -16.9 | 1.46 µM (active) | –
41 | COc1ccc2nc(SCC(=O)NC3CCCCC3)[nH]c2c1 | inactive | 19.4 | – | –
42 | O=C(O)c1ccc(N=Nc2c(O)[nH]c3ccc(Br)cc23)cc1 | – | 13.1 | – | -23.1% (inactive)
43 | Cc1cc(F)c(F)c(C(=O)N2CCC(C)CC2)c1Cl | – | 0.433 | – | 10.8% (inactive)
44 | Cc1nnc(NC(=O)c2ccccc2Br)s1 | – | 8.15 | – | 0.131% (inactive)
45 | Cc1cccc(NC(=O)C2C(c3ccccc3)C2(Cl)Cl)c1C (stereo not given) | – | 10.7 | – | -1.24% (inactive)
46 | COc1ccc(N(C(C)C(=O)NC2CCCCCC2)S(C)(=O)=O)cc1 (stereo not given) | – | 22.1 | 5.17 µM (active) | –
